According to PubChem BioAssay AID1986 (Sanford-Burnham Center for Chemical Genomics, 2009):
In all, about 290,000 compounds went through this assay and about 890 (0.31%) were called active. This is one part of a sample in which actives are shown more often than they occur. No stated cut-off is given here; in the data, active means inhibition mostly above about 52% (no sharp cut-off); inactive means mostly below about 76%.

Test: cell-free HIV fusion peptide-binding blockers – biochemical, uHTS, fluorescence dequenching, primary screen (AID 1986)
Settings: 30 min, stronger effect = higher value
[1] = measured here: repeat confirmation average inhibition, at 18.6 µM

Row | SMILES | inhibition (at 20 µM) | inhibition [1] [%]
1 | COc1ccc(C(=O)N2C(=S)NC(=O)/C2=C\c2ccc(C)cc2)cc1 | 43.1% (inactive) | 
2 | Cc1cc[n+](-c2[nH]c(=O)sc2/C=N/N=C(\[O-])c2ccncc2)cc1C | 0% (inactive) | 
3 | O=C(/C=C/c1ccco1)c1ccc(NC(=O)C23CC4CC(CC(C4)C2)C3)cc1 | 50.7% (active) | 
4 | CC(=C\c1ccccc1)/C=C1/SC(=S)N(CCC(=O)O)C1=O | 26.1% (inactive) | 
5 | COc1ccccc1-n1c(C)nc2cc(C(=O)NCC3CCCO3)ccc21 (centres undefined) | 0.3% (inactive) | 
6 | NC(=O)c1c(Nc2nc3c(F)cccc3s2)sc2c1CCCC2 | 59.5% (active) | 
7 | Cc1nc2c(C(=O)NCCc3ccccc3)c[nH]n2c(=O)c1Cl | 5.3% (inactive) | 
8 | COc1cc(C=C(c2nc3ccccc3s2)c2nc3ccccc3s2)ccc1O | 8.2% (inactive) | 
9 | Cc1cnc(CN(C)C(=O)c2ccc3oc(Cc4ccc(Cl)cc4)nc3c2)[nH]1 | 0.2% (inactive) | 
10 | Cc1ccc(N/C=C2\CCCCC2=O)nc1 | 0.7% (inactive) | 
11 | CN(C)/C=C(/C(=O)c1ccc(Cl)c(Cl)c1)S(C)(=O)=O | 0.6% (inactive) | 
12 | O=C1/C(=C/c2cccc(Br)c2)SC(=S)N1/N=C/c1cc([N+](=O)[O-])ccc1O | 16.7% (inactive) | 
13 | COc1cc(/C=C(\C#N)c2nc3ccccc3[nH]2)ccc1OC(=O)c1ccco1 | 61.1% (active) | 
14 | COc1ccc(-c2cc(-c3ccco3)[nH]c(=O)c2C#N)cc1 | 48.8% (inactive) | 
15 | CCc1nnc(SCC(=O)N2CCCC(N3CCN(c4ccccc4C)CC3)C2)o1 (centres undefined) | -0.2% (inactive) | 
16 | Cc1cc(C)c2nc(-c3ccccn3)cc(C(=O)Nc3ccc(S(=O)(=O)Nc4onc(C)c4C)cc3)c2c1 | 70.5% (active) | 
17 | CCC(CCC(=O)Nc1cccc(C(=O)O)c1)C(=O)O (centres undefined) | -0.2% (inactive) | 
18 | O=C(CCCn1c(=S)[nH]c2ccccc2c1=O)NCCSCc1ccccc1 | 1.5% (inactive) | 
19 | CN1C(=O)/C(=C/c2cn(CC(=O)NCc3ccco3)c3ccccc23)NC1=S | 0.4% (inactive) | 
20 | Cc1ccc(OCc2cc(C(=O)N(C)CC3CCOCC3)no2)cc1C | -2% (inactive) | 
21 | O=C1NN(c2ccccc2)C(=O)/C1=C/c1ccc(-c2ccc(Cl)c(C(=O)O)c2)o1 | 34.7% (inactive) | 
22 | COCCNC(=O)/C(C#N)=C/c1ccc(N2CCOCC2)o1 | 15.1% (inactive) | 
23 | Cc1cc(-c2csc(NC(=O)c3ccc(C#N)cc3)n2)c(C)n1Cc1ccco1 | 56.1% (active) | 

Row | SMILES | inhibition (at 20 µM) | inhibition [1] [%]
24 | Cc1nnc(SCC(=O)N2CCN(c3ccccc3)CC2)n(N)c1=O | 0.4% (inactive) | 
25 | O=[N+]([O-])c1cccc(-c2noc(-c3ccco3)n2)c1 | -2.4% (inactive) | 
26 | CC(C)P(=O)(Cc1cccc(C#N)c1)C(C)C | 3.5% (inactive) | 
27 | O=C(Nc1nc(-c2ccccc2)cs1)c1ccccc1F | 0% (inactive) | 
28 | O=[N+]([O-])c1ccc(N=Nc2c(O)[nH]c3ccc(F)cc23)cc1 | 6.3% (inactive) | 
29 | CCOC(=O)C1=C(N)n2c(s/c(=C\c3cccs3)c2=O)=C(C(=O)OCC)C1c1cccs1 (centres undefined) | 3.8% (inactive) | 
30 | CCN(CC)CC(O)CCCCCCCCC(=O)OC (centres undefined) | -0.6% (inactive) | 
31 | O=C1Nc2ccccc2OC1CC(=O)N1CCCC1 (centres undefined) | -2.7% (inactive) | 
32 | N#C/C(=N\Nc1ccc(S(=O)(=O)N2CCc3ccccc32)cc1)C(N)=S | 51.3% (active) | 
33 | CCOc1ccc(CC(=O)Nc2cc(=O)n(C)c(=O)n2C)cc1 | 1.4% (inactive) | 
34 | O=C(O)c1ccc(/C=N/Nc2nnnn2-c2ccccc2)cc1 | 2.1% (inactive) | 
35 | CCN(CC)c1ccc(C=O)c(OC)c1 | -0.9% (inactive) | 
36 | Cc1cc2nc(-c3ccc(SCc4ccc(C#N)cc4)nc3)[nH]c2cc1C | 8.6% (inactive) | 
37 | CCOC(=O)C1=C(O)/C(=C/c2cc(OC)c(OC)c(OC)c2)SC1=Nc1ccc(OC)cc1 | -0.4% (inactive) | 
38 | CN1CCN(c2ccc(NC(=O)COc3ccccc3[N+](=O)[O-])cc2)CC1 | -1.4% (inactive) | 
39 | Cc1ccc(-c2nn(CCC(=O)O)cc2/C=C\C(=O)c2ccc(Br)cc2)cc1 | 48.6% (inactive) | 
40 | COCCN1C(=O)/C(=C/c2ccc(N3CCCC3)cc2C)SC1=S | 147% (inactive) | 
41 | O=C(NC1CC2CCCC(C1)N2Cc1ccco1)NC12CC3CC(CC(C3)C1)C2 (centres undefined) | 0.1% (inactive) | 
42 | O=C(O)c1nn(-c2cccc(Cl)c2)c(=O)cc1O | 24.3% (inactive) | 
43 | COc1cc(C(=O)Nc2nc(-c3cc(C)ccc3C)c(C)s2)ccc1OCC(=O)Nc1ccc(F)cc1 | -1% (inactive) | 
44 | CC(C)(C)n1nnnc1CN1CCN2CCCC2C1 (centres undefined) | 1.1% (inactive) | 
45 | NC(=O)C1CCN(C(=O)COc2ccc3c4c(c(=O)oc3c2)CCCC4)CC1 | -2.1% (inactive) | 
46 | COc1cc2ccccc2cc1C(=O)NC(=S)Nc1cccc(C(=O)O)c1 | 58.8% (active) | 

Row | SMILES | inhibition (at 20 µM) | inhibition [1] [%]
47 | COc1ccc(NC(=O)CC2Nc3cccc4cccc(c34)NC2=O)cc1 (centres undefined) | 51.5% (inactive) | -2.3
48 | CN(C)c1ccc(/C=C/c2nc3ccccc3s2)cc1 | 3.1% (inactive) | 
49 | CN(C)c1ccc(/C=C2\CCC/C(=C\c3ccccc3)C2=O)cc1 | 80.8% (active) | 70.4
50 | Cc1cc(C(F)F)n2ncc(C(=O)NC3CCCCCC3)c2n1 | 3.7% (inactive) | 
51 | C/C(=N\NC(=O)c1c[nH]c2ccccc12)c1ccc(C)o1 | 0.2% (inactive) | 
52 | O=C1OC(/C=C/c2ccc(Cl)cc2Cl)=NC/1=C\c1cccs1 | 54.2% (active) | 
53 | CCC(=O)Oc1ccc2c(C)cc(=O)oc2c1C(=O)c1ccccc1 | 1.8% (inactive) | 
54 | COC(=O)/C(N=Nc1c(C)n(C)n(-c2ccccc2)c1=O)=C(\C)O | 2.8% (inactive) | 
55 | O=C(CCCN1C(=O)/C(=C/c2ccco2)SC1=S)Nc1cccc(C(=O)O)c1 | 59.9% (inactive) | 12.3
56 | Cc1nn(-c2ccc3ccccc3c2)c(=O)c2ccccc12 | 0% (inactive) | 
57 | O=c1cc(O)c2sc(Nc3ccc(Cl)c(F)c3)nc2[nH]1 | 46.9% (inactive) | 
58 | COc1cc2ccccc2nn1 | -0.9% (inactive) | 
59 | Cc1nc(SCc2ccccc2)[nH]c(=O)c1CC(=O)OCC(C)C | 0.8% (inactive) | 
60 | N/C(=N\NC(=O)c1cccs1)c1cc2cc(Cl)ccc2oc1=O | 2.7% (inactive) | 
61 | Oc1c(Br)cc(/C=N/n2c(-c3ccccc3)n[nH]c2=S)c(Br)c1O | 63.4% (active) | 
62 | O=c1[nH]nc(SCc2ccccc2Cl)n1-c1ccc2c(c1)OCCO2 | -1.4% (inactive) | 
63 | CC(=O)Nc1cccc(CNCc2cccc(NC(C)=O)c2)c1 | -0.7% (inactive) | 
64 | Cc1ccccc1C(=O)Nc1ccc2c(C#N)c3nc4ccccc4nc3n2c1 | 92.7% (active) | 
65 | O=C(Nc1nnc(CCc2ccccc2)s1)c1ccc(F)cc1 | 1.8% (inactive) | 
66 | Cc1ccccc1CSc1n[nH]c(NS(=O)(=O)c2ccccc2)n1 | -0.6% (inactive) | 
67 | COc1ccc(C(=O)N/N=C(\C)c2ccc3c(c2)C2C=CCC2C(c2ccccc2)N3)cc1 (centres undefined) | 16.5% (inactive) | 
68 | CCc1ccccc1N(C(=O)CCC(=O)Nc1cc(C)on1)C(C(=O)NC1CCCC1)c1ccco1 (centres undefined) | 0.8% (inactive) | 
69 | Cc1ccc(N2NC(=O)/C(=C/c3ccc(-c4ccc(Cl)c(C(=O)O)c4)o3)C2=O)cc1 | 29.4% (inactive) | 

Row | SMILES | inhibition (at 20 µM) | inhibition [1] [%]
70 | Clc1ccccc1/C=N/NC1=Nc2cccc3cccc1c23 | 51.2% (active) | 
71 | Cc1ccccc1N=Cc1cccc(O)c1O | 64.9% (active) | 
72 | Cc1cc(C)c2nc(-c3cccnc3)cc(C(=O)Nc3ccc(S(=O)(=O)Nc4onc(C)c4C)cc3)c2c1 | 57% (active) | 
73 | C=C1CCN([C@@H](C)C(=O)OCc2cccc(C)c2)S(=O)(=O)c2ccccc21 | 1.3% (inactive) | 
74 | O=C(Nc1nnc(C2CC2)s1)C1COc2ccccc2O1 (centres undefined) | -2.5% (inactive) | 
75 | COc1cc(/C=C2\SC(=Nc3ccc(N4CCOCC4)cc3)N(C)C2=O)ccc1OC(C)C(=O)O (centres undefined) | 0.3% (inactive) | 
76 | COc1cc2[nH]c(=O)n(CCCCCC(=O)NCCc3c[nH]c4ccccc34)c(=O)c2cc1OC | 2.6% (inactive) | 
77 | CC1c2ccsc2CCN1S(=O)(=O)c1cccs1 (centres undefined) | -1% (inactive) | 
78 | CSCC[C@H](NC(=O)N1CCn2c1nc1ccccc12)C(=O)N1CCCCC1 | 1.5% (inactive) | 
79 | Cc1c(NC(=O)c2cccs2)c(=O)n(-c2ccccc2)n1C | -1.2% (inactive) | 
80 | CN(C)[C@@H]1C(=O)C(C(=O)NCN2CCCC2)=C(O)[C@@]2(O)C(=O)C3=C(O)c4c(O)cccc4[C@@](C)(O)C3CC12 (some centres undefined) | 55.1% (active) | 
81 | Cc1ccccc1N=Nc1ccc(O)c2ncccc12 | -1.3% (inactive) | 
82 | Cc1cc[n+](-c2[nH]c(=O)sc2/C=N/N=C(\[O-])c2ccccc2)cc1C | 116% (active) | 93.6
83 | Cc1ccc(N2C(=O)c3ccc(C(=O)O)cc3C2=O)c(C)c1 | -0.3% (inactive) | 
84 | CC1=NN(c2nc(-c3ccccc3)cs2)C(=O)C1 | 47.5% (inactive) | 
85 | Cc1ccccc1-n1cc(CNCc2c(C(=O)N(C)C)nc3ccc(Cl)cn23)cn1 | -1.3% (inactive) | 
86 | Clc1ncc(Cn2cccn2)s1 | -0.3% (inactive) | 
87 | CCCCc1nc2cc(C(=O)N3CCNC(=O)C3)ccc2o1 | 0.8% (inactive) | 
88 | COc1ccc2c(CC(=O)Nc3ccc(N4CCOCC4)cc3)coc2c1 | -1.8% (inactive) | 
89 | Cc1ccc(/C=C2/SC(=S)N(C3CCCCC3)C2=O)o1 | 32.1% (inactive) | 
90 | CCOC(=O)NC(=O)CSc1nc(C)cc(C(F)(F)F)c1C#N | 4.9% (inactive) | 
